The text below walks through data of PubChem BioAssay (NCI).

About 79,000 compounds went through this panel and 15% of them were active in at least one assay; those are over-represented in the sample as a whole. Activity calls are given as the source filed them. No stated cut-off is given here; in the data, active means growth inhibition above about 70%; inactive means the rest.

The first assay can be described thus: NCI Yeast Anticancer Drug Screen. Data for the mec2-1 strain (AID 157). The conditions noted are these: S. cerevisiae mec2-1 strain, at 50.0 µM (retest, dose inferred, filed as 5.0), active compounds read high. The method in brief: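 mec2-1 yeast strain, carrying an alteration in DNA damage repair or cell cycle control, was exposed to compounds; growth inhibition was measured relative to vehicle-treated controls.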
Consider `CCCCN(CCC(=O)O)c1ccc(/C=C\c2ccnc3ccccc23)cc1`, for which the growth inhibition was 89% (active).
Same read-out and setting: to `CC1CC(N)=NC1C(=O)NCCC#N` (stereo not drawn) belongs 8% (inactive); to `O=C(CC1(O)CCCCC1)OC1CCCC1`, -11% (inactive); to `CN(C)c1nc(-c2ccccc2)cc(-c2ccc(O)cc2)n1`, 27% (inactive).
Still for that read-out and setting: to `Oc1cc(C(c2ccccc2)c2ccccc2)c2ccccc2c1O` belongs 8% (inactive).
On the same count and under the same terms, then `C(=P(c1ccccc1)(c1ccccc1)c1ccccc1)[P+](c1ccccc1)(c1ccccc1)c1ccccc1`, with 100% (active); and `COC(=O)c1ccc(CCc2cc(O)ccc2O)cc1`, with 100% (active).
Turning to `CCCCCCCCCCN`, the growth inhibition was 13% (inactive).
Regarding `CC[N-]c1nncs1.CC[N-]c1nncs1.CC[N-]c1nncs1.CC[N-]c1nncs1.[Cl][Rh][Cl]`, the growth inhibition is 74% (active).
Same read-out and setting: to `CC(C)C1=CC23CCC4C(C)(C(=O)O)CCCC4(C)C2CC1CC3C#N` (stereo not drawn) belongs 34% (inactive); to `COc1ccc(/C(Cl)=C(\C=O)c2ccc(Cl)cc2)cc1`, 2% (inactive); to `CCOC(=O)Cc1csc(/N=C\c2c(O)c3ccccc3oc2=O)n1`, 25% (inactive).
Turning to `Cc1cccc(/C=N/NC(=S)Nc2ccccc2)n1`, the growth inhibition is 99% (active).
Same read-out and setting: to `Nc1nn2c(C(Br)Br)cc(C(Br)Br)nc2c1[N+](=O)[O-]` belongs 100% (active); to `c1ccc2nc3ccccc3nc2c1`, 36% (inactive).
Same read-out and setting: then `O=c1ccc2nc3ccccc3ccc-2c1`, with -55% (inactive); and `C=CCOCC(C)OC(=O)C(C)C` (stereo not drawn), with -52% (inactive); and `CCCCCCOC(=O)CCC(=O)OCCCCCC`, with -20% (inactive).
The same measure, in the same setting: to `CC(=O)C(C(C)=O)C1C=CC=CC=C1` belongs 87% (active); to `CCCOC(=O)CCCC(=O)N(CC)CC`, 1% (inactive).
Take `CCOC(=O)C(=O)CC1=Nc2ccccc2SC(c2cccc(C)c2)C1` (stereo not drawn): the growth inhibition was 98% (active).
For `COc1cc2c(c(-c3cn(C)c4ccccc34)c1OC)OCO2`, the growth inhibition is 54% (inactive).
Regarding `COC(=O)c1c(C)cccc1C1CN=NC12Cc1ccc(C)c(C)c1C2=O` (stereo not drawn), the growth inhibition is 47% (inactive).
On the same count and under the same terms, then `CCCCCCCCCCC(=O)CC(=O)c1c(O)cccc1O`, with 5% (inactive); and `CCCCCCNC(=S)N/N=C(\C)c1ccccn1`, with 99% (active).
As for `Oc1ccc(N=Nc2ccc(Cl)cc2)cc1O`, the growth inhibition was 98% (active).
Still for that read-out and setting: to `CCO/C=C1\N=C(C(O)(c2ccc(Cl)cc2)c2ccc(Cl)cc2)OC1=O` belongs 16% (inactive).
Still for that read-out and setting: then `Clc1ccc(CN2COc3c(ccc4cccnc34)C2)cc1`, with 65% (inactive); and `Cc1nc(C(N)=S)sc1/C(CC(=O)C(=O)Nc1cccc2ccc(O)cc12)=N\NC(=O)c1ccncc1`, with 18% (inactive).
As for `Nc1ncc(C(=O)c2ccccc2)cc1[N+](=O)[O-]`, the growth inhibition was -37% (inactive).
Consider `O=C1C2C3C=CC(C3)C2C(=O)C2C3C=CC(C3)C12` (stereo not drawn), for which the growth inhibition was 98% (active).
Still for that read-out and setting: then `CCCCOC(=O)c1cnc[nH]c1=O`, with 3% (inactive); and `N#CC(c1ccc(Cl)cc1)c1ccc([N+](=O)[O-])cc1` (stereo not drawn), with 37% (inactive).
Still for that read-out and setting: then `CN(C)C(N)=NC#N`, with 86% (active); and `CCCCc1c(O)c(N=NC(=O)C[n+]2ccccc2)c2ccccc2c1O`, with 32% (inactive); and `CCOC(=O)C(=O)Nc1nc2c(s1)C(=O)c1ccccc1C2=O`, with 98% (active).
On the same count and under the same terms, to `COc1ccc(C(=O)Nc2ccccc2[N+](=O)[O-])cc1` belongs -23% (inactive).
Take `COc1ccccc1NC(=O)/C(=C/n1c(=S)sc2ccccc21)C(C)=O`: the growth inhibition was 14% (inactive).
Turning to `Cc1ccc(C)c(C(=O)/C=C/C(=O)O)c1`, the growth inhibition is 99% (active).

The same assay, now with this note: S. cerevisiae mec2-1 strain, at 50.0 µM, active compounds read high.
As to `CCCCN(CCC(=O)O)c1ccc(/C=C\c2ccnc3ccccc23)cc1`, the growth inhibition is 93.5% (active).
On the same count and under the same terms, then `CC1CC(N)=NC1C(=O)NCCC#N` (stereo not drawn), with 3.25% (inactive); and `O=C(CC1(O)CCCCC1)OC1CCCC1`, with -13.2% (inactive); and `CN(C)c1nc(-c2ccccc2)cc(-c2ccc(O)cc2)n1`, with 13.7% (inactive).
Same read-out and setting: to `Oc1cc(C(c2ccccc2)c2ccccc2)c2ccccc2c1O` belongs 98.5% (active); to `C(=P(c1ccccc1)(c1ccccc1)c1ccccc1)[P+](c1ccccc1)(c1ccccc1)c1ccccc1`, 99.3% (active).
The same measure, in the same setting: then `COC(=O)c1ccc(CCc2cc(O)ccc2O)cc1`, with 98.5% (active).
On to `CCCCCCCCCCN`, for which the growth inhibition was 34.6% (inactive).
Still for that read-out and setting: then `CC[N-]c1nncs1.CC[N-]c1nncs1.CC[N-]c1nncs1.CC[N-]c1nncs1.[Cl][Rh][Cl]`, with 97.8% (active).
The same measure, in the same setting: to `CC(C)C1=CC23CCC4C(C)(C(=O)O)CCCC4(C)C2CC1CC3C#N` (stereo not drawn) belongs 98.5% (active); to `COc1ccc(/C(Cl)=C(\C=O)c2ccc(Cl)cc2)cc1`, 7.7% (inactive); to `CCOC(=O)Cc1csc(/N=C\c2c(O)c3ccccc3oc2=O)n1`, -32.4% (inactive).
The same measure, in the same setting: to `Cc1cccc(/C=N/NC(=S)Nc2ccccc2)n1` belongs 92.8% (active).
Take `Nc1nn2c(C(Br)Br)cc(C(Br)Br)nc2c1[N+](=O)[O-]`: the growth inhibition is 99.5% (active).
Same read-out and setting: to `c1ccc2nc3ccccc3nc2c1` belongs 41.2% (inactive); to `O=c1ccc2nc3ccccc3ccc-2c1`, 15.2% (inactive).
On the same count and under the same terms, then `C=CCOCC(C)OC(=O)C(C)C` (stereo not drawn), with -6.9% (inactive).
On the same count and under the same terms, then `CCCCCCOC(=O)CCC(=O)OCCCCCC`, with 17.9% (inactive); and `CC(=O)C(C(C)=O)C1C=CC=CC=C1`, with 92.5% (active); and `CCCOC(=O)CCCC(=O)N(CC)CC`, with -7.7% (inactive).
Regarding `CCOC(=O)C(=O)CC1=Nc2ccccc2SC(c2cccc(C)c2)C1` (stereo not drawn), the growth inhibition was 92.9% (active).
Same read-out and setting: then `COc1cc2c(c(-c3cn(C)c4ccccc34)c1OC)OCO2`, with 15.3% (inactive); and `COC(=O)c1c(C)cccc1C1CN=NC12Cc1ccc(C)c(C)c1C2=O` (stereo not drawn), with 43.2% (inactive); and `CCCCCCCCCCC(=O)CC(=O)c1c(O)cccc1O`, with -0.35% (inactive).
Same read-out and setting: to `CCCCCCNC(=S)N/N=C(\C)c1ccccn1` belongs 85.7% (active); to `Oc1ccc(N=Nc2ccc(Cl)cc2)cc1O`, 98.3% (active).
On the same count and under the same terms, then `CCO/C=C1\N=C(C(O)(c2ccc(Cl)cc2)c2ccc(Cl)cc2)OC1=O`, with 16% (inactive).
Consider `Clc1ccc(CN2COc3c(ccc4cccnc34)C2)cc1`, for which the growth inhibition was 64.5% (inactive).
Still for that read-out and setting: then `Cc1nc(C(N)=S)sc1/C(CC(=O)C(=O)Nc1cccc2ccc(O)cc12)=N\NC(=O)c1ccncc1`, with 7.5% (inactive).
Still for that read-out and setting: to `Nc1ncc(C(=O)c2ccccc2)cc1[N+](=O)[O-]` belongs 21.8% (inactive); to `O=C1C2C3C=CC(C3)C2C(=O)C2C3C=CC(C3)C12` (stereo not drawn), 99.3% (active); to `CCCCOC(=O)c1cnc[nH]c1=O`, -2.65% (inactive).
Same read-out and setting: then `N#CC(c1ccc(Cl)cc1)c1ccc([N+](=O)[O-])cc1` (stereo not drawn), with 20.5% (inactive); and `CN(C)C(N)=NC#N`, with 75.7% (active).
Take `CCCCc1c(O)c(N=NC(=O)C[n+]2ccccc2)c2ccccc2c1O`: the growth inhibition is 11.6% (inactive).
On the same count and under the same terms, to `CCOC(=O)C(=O)Nc1nc2c(s1)C(=O)c1ccccc1C2=O` belongs 95.8% (active); to `COc1ccc(C(=O)Nc2ccccc2[N+](=O)[O-])cc1`, 8.3% (inactive); to `COc1ccccc1NC(=O)/C(=C/n1c(=S)sc2ccccc21)C(C)=O`, 48% (inactive).
Same read-out and setting: to `Cc1ccc(C)c(C(=O)/C=C/C(=O)O)c1` belongs 70.7% (active).
